Test systems include SR leukemia; RPMI-8226 leukemia; OVCAR-8 ovarian; OVCAR-5 ovarian; OVCAR-4 ovarian; SK-OV-3 ovarian; IGROV1 ovarian; OVCAR-3 ovarian; HS 578T breast; NCI/ADR-RES ovarian; BT-549 breast; MDA-MB-435 melanoma; SW-620 colon; MCF7 breast; HCT-116 colon; HCC-2998 colon; KM12 colon; T-47D breast.
Experiment in all cases: NCI-60 one-dose screen, 48 h (100 = growth as untreated, 0 = no growth, -100 = all killed)
What all share (details): 10 µM unless noted

Consider nine compounds from PubChem BioAssay (NCI).

Compounds without any hit were thinned out: in the full panel of roughly 83,000, 20% have a hit.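 Assay: single dose, 48 h. Readout: percent growth (0 = no net growth; negative = cell death). Active: <10.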 Unmarked numbers belong to inactive results. Active and inactive are the calls of the source.

Consider `CN(C)c1ccc([C@@H](C(=O)Nc2cccc([N+](=O)[O-])c2)N(C(=O)c2cc3ccccc3[nH]2)c2cccc([N+](=O)[O-])c2)cc1`, for which the growth with SR leukemia was 97%; in the experiment with RPMI-8226 leukemia it was 92.6%; with OVCAR-8 ovarian, 93.3%; with OVCAR-5 ovarian, 94.7%; in the experiment on OVCAR-4 ovarian, 99.4%; in the experiment with SK-OV-3 ovarian it was 103%. The growth was 103% with IGROV1 ovarian; 111% in the experiment on OVCAR-3 ovarian; 93.5% in the experiment with HS 578T breast; 102% in the experiment with NCI/ADR-RES ovarian; 95.4% with BT-549 breast; 108% in the experiment with MDA-MB-435 melanoma. Further, the growth in the experiment on SW-620 colon is 98.7%; in the experiment with MCF7 breast, 89.6%; with HCT-116 colon, 90.4%; in the experiment with HCC-2998 colon, 107%; in the experiment on KM12 colon, 103%.

In the case of `COCCn1cc(-c2nc(-c3cc4cccnc4n3C)cs2)c2ccccc21`, the growth in the experiment on SR leukemia is 10.1%; in the experiment on RPMI-8226 leukemia it was 55.7%; in the experiment with OVCAR-8 ovarian, 39%; in the experiment with OVCAR-5 ovarian, 49%; with OVCAR-4 ovarian it was 25.1%; in the experiment on SK-OV-3 ovarian it was 58.7%. Further, the growth in the experiment with IGROV1 ovarian was 43.7%; in the experiment with OVCAR-3 ovarian it was 31.5%; in the experiment on HS 578T breast, 61.5%; with T-47D breast, -36.7% (active); in the experiment on BT-549 breast, 24.9%; in the experiment with MDA-MB-435 melanoma it was 6.84% (active). Besides, the growth was 28.9% with SW-620 colon, 6.6% (active) in the experiment on MCF7 breast, 57.8% with HCC-2998 colon and 4.96% (active) with KM12 colon.

Take `c1ccc(-c2nc3ccccc3[nH]2)c(OCCCCCOc2ccccc2-c2nc3ccccc3[nH]2)c1`: the growth is 2.06% (active) with SR leukemia; 23.8% with RPMI-8226 leukemia; 64.3% in the experiment on OVCAR-8 ovarian; 92.2% in the experiment with OVCAR-5 ovarian; 58.9% with OVCAR-4 ovarian; 169% with SK-OV-3 ovarian. Further, the growth in the experiment with IGROV1 ovarian was 70%; in the experiment with OVCAR-3 ovarian, 59.7%; with HS 578T breast it was 89%; in the experiment on T-47D breast, 111%; with BT-549 breast it was 88.5%; in the experiment on MDA-MB-435 melanoma, 63.5%. Besides, the growth is 18.5% in the experiment on SW-620 colon; 19.8% in the experiment on MCF7 breast; -10.4% (active) with HCT-116 colon; 92.2% with HCC-2998 colon; 98.6% in the experiment on KM12 colon.

As to `Oc1ccc(-c2nc3ccc4[nH]ncc4c3c3c2CCCC3)c(F)c1`, the growth in the experiment on SR leukemia was -1.33% (active); in the experiment with RPMI-8226 leukemia it was 33.2%; in the experiment on OVCAR-8 ovarian, 38%; in the experiment on OVCAR-5 ovarian, 59.7%; in the experiment on OVCAR-4 ovarian, 51.3%; with SK-OV-3 ovarian it was -6.45% (active). Besides, the growth in the experiment on IGROV1 ovarian is 22.9%; in the experiment on OVCAR-3 ovarian it was 46.6%; with HS 578T breast it was 14.8%; in the experiment on NCI/ADR-RES ovarian, 52%; in the experiment on BT-549 breast it was 13.9%; in the experiment with MDA-MB-435 melanoma, -23.3% (active). For the same compound, the growth was 8.41% (active) in the experiment on SW-620 colon; 26.8% in the experiment on MCF7 breast; 4.73% (active) in the experiment on HCT-116 colon; 41.4% in the experiment on HCC-2998 colon; 20% with KM12 colon.

`CCn1cc(Cc2cc(C(=O)Nc3cc4cc(OC)c(OC)cc4c(C)n3)ccc2Cl)cn1`: the growth is 10% with SR leukemia; 29.6% in the experiment on RPMI-8226 leukemia; 34.6% in the experiment with OVCAR-8 ovarian; 103% in the experiment on OVCAR-5 ovarian; 58.2% in the experiment on OVCAR-4 ovarian; 57.9% in the experiment with SK-OV-3 ovarian. Further, the growth in the experiment with IGROV1 ovarian was 69.5%; in the experiment on OVCAR-3 ovarian, 38%; in the experiment with HS 578T breast it was 49.5%; in the experiment with T-47D breast it was 19.8%; in the experiment with BT-549 breast it was 17.3%; in the experiment with MDA-MB-435 melanoma, 2.12% (active). The growth was 38.3% in the experiment on SW-620 colon; 18.5% in the experiment on MCF7 breast; 10.3% in the experiment on HCT-116 colon; 65.1% with HCC-2998 colon; 37.7% in the experiment with KM12 colon.

On to `COC(=O)c1nc(-c2ccccc2)oc1S(=O)(=O)N1CCCC(C)C1` (stereo unspecified), for which the growth is 0.921% (active) in the experiment with SR leukemia; 51% in the experiment with RPMI-8226 leukemia; 81.9% with OVCAR-8 ovarian; 87.4% with OVCAR-5 ovarian; 83.2% in the experiment with OVCAR-4 ovarian; 110% in the experiment on SK-OV-3 ovarian. The growth in the experiment with IGROV1 ovarian is 64%; in the experiment on OVCAR-3 ovarian, 48.9%; with HS 578T breast, 104%; with T-47D breast, 69.2%; in the experiment on BT-549 breast, 75%; with MDA-MB-435 melanoma, 84.5%. The growth in the experiment on SW-620 colon is 35.4%; with MCF7 breast it was 47.3%; in the experiment on HCT-116 colon, 63.9%; with HCC-2998 colon, 104%; in the experiment on KM12 colon, 97.7%.

Regarding `CC(=O)O[C@H]1CC[C@]2(C)[C@H]3CC=C4[C@@H]5CC(C)(C)CC[C@]5(C(=O)N5CCN(CCC#N)CC5)CC[C@@]4(C)[C@]3(C)CC[C@H]2C1(C)C`, the growth in the experiment on SR leukemia was 13.7%; in the experiment with RPMI-8226 leukemia, 13.3%; with OVCAR-8 ovarian it was 29.6%; with OVCAR-5 ovarian, 70.6%; in the experiment on OVCAR-4 ovarian, -44.1% (active); with SK-OV-3 ovarian, 60.6%. In addition, the growth with IGROV1 ovarian was 39.1%; with OVCAR-3 ovarian, -9.23% (active); with HS 578T breast it was 61.2%; in the experiment on T-47D breast, 29%; in the experiment with BT-549 breast, 40.9%; in the experiment with MDA-MB-435 melanoma, 31.5%. Besides, the growth in the experiment on SW-620 colon is 19.4%; in the experiment with MCF7 breast it was 11.6%; with HCT-116 colon, -2.33% (active); in the experiment on HCC-2998 colon, 47.7%; in the experiment with KM12 colon it was 28.6%.

For `CNC(=O)c1cc(Oc2ccc3c(c2)sc2nc(-c4ccc(Cl)c(C(F)(F)F)c4)cn23)ccn1`, the growth in the experiment on SR leukemia is 41.6%; in the experiment on RPMI-8226 leukemia it was 33.9%; with OVCAR-8 ovarian it was 52.5%; with OVCAR-5 ovarian it was 100%; in the experiment with OVCAR-4 ovarian, 65%; with SK-OV-3 ovarian it was 78%. For the same compound, the growth in the experiment with IGROV1 ovarian was 86.3%; with OVCAR-3 ovarian, 74.2%; with HS 578T breast, 80.3%; with NCI/ADR-RES ovarian, 60.9%; in the experiment on T-47D breast it was 25.7%; with BT-549 breast, 45.9%. Also, the growth in the experiment with MDA-MB-435 melanoma is 65.8%; in the experiment on MCF7 breast it was 36.8%; in the experiment on HCC-2998 colon, 80.5%; in the experiment with KM12 colon, 82.6%.

Take `FC(F)(F)c1[nH]ncc1-c1nc2ccc3[nH]ncc3c2c2c1CCCC2`: the growth with SR leukemia was -16.6% (active); with RPMI-8226 leukemia it was 12.3%; with OVCAR-8 ovarian it was 13.7%; with OVCAR-5 ovarian, 9.73% (active); with OVCAR-4 ovarian, 45.8%; with SK-OV-3 ovarian it was -3.29% (active). Moreover, the growth is -8.57% (active) in the experiment with IGROV1 ovarian; 9.88% (active) in the experiment on OVCAR-3 ovarian; -3.07% (active) in the experiment with HS 578T breast; 0% (active) in the experiment with T-47D breast; -24% (active) in the experiment with BT-549 breast; 32.1% with MDA-MB-435 melanoma. The growth in the experiment with SW-620 colon is 7.83% (active); with MCF7 breast it was 1.69% (active); with HCT-116 colon, 1.68% (active); in the experiment with HCC-2998 colon it was 5.29% (active); in the experiment on KM12 colon, 11.1%.
